GRIN3A LBD mod: binders of NR3A ligand-binding domain, primary screen, biophysical, differential scanning fluorimetry, uHTS; 340,000 tested, 2.5% active; AID 1259313, 2017; NR3A LBD differential scanning fluorimetry, Tm shift; 0% = protein alone, 100% = glycine-bound protein; Tm shift relative to glycine control, % at 25 µM; Glutamate receptor ionotropic, NMDA 3A (GRIN3A) ligand-binding domain;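 active = melting temperature shift of at least 10% of the positive control shift, at one fixed dose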
FAS TE block: FAS thioesterase domain inhibitors, primary screen, biochemical, fluorescence intensity, uHTS | Fatty acid synthase (Homo sapiens), P49327 | recombinant FAS-TE, OMFH fluorogenic substrate, fluorescence endpoint | inhibition, % at 15 µM | 360,000 tested, 0.67% active | AID 602261, 2012;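 active = compounds whose normalised, plate-corrected inhibition of enzyme fluorescence in the single-dose primary screen is 50% or more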;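 also: 0% = DMSO with enzyme and 100% = substrate without enzyme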
ADAM17 inh: ADAM17 inhibitors, primary screen, biochemical, QFRET; Disintegrin and metalloproteinase domain-containing protein 17 (Homo sapiens), P78536; recombinant ADAM17, EDANS/DABCYL FRET peptide cleavage; inhibition, % at 6.95 µM; 370,000 tested, 0.83% active; AID 720648, 2013;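 active = inhibition above the mean of compounds lying between control limits plus 3 SD, set per campaign, cut at about 8.5% in these data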;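 also: 0% = DMSO-only wells as the low control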
Target sequence (P78536 215-824 limits assumed): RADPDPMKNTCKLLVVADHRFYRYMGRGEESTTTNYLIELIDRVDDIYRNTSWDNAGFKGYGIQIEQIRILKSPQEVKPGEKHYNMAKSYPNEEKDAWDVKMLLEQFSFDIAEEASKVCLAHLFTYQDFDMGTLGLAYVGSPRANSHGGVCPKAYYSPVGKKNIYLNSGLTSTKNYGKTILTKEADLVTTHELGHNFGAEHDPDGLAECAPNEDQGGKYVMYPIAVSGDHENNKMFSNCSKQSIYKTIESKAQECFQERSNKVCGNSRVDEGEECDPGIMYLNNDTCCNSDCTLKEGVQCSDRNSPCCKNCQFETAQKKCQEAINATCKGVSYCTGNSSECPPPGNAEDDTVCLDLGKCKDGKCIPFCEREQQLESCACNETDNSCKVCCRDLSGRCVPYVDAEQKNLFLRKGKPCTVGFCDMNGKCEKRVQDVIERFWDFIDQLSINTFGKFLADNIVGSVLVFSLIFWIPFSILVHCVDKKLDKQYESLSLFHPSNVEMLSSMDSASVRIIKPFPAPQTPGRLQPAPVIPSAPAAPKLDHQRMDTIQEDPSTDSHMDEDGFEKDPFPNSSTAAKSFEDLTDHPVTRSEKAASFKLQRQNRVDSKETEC
aDG glyco act: activators of alpha-DG glycosylation, primary screen, uHTS, Pro5-aDG cells, AlphaScreen; activation, % at 10 µM; alpha-DG glycosylation AlphaScreen (IIH6); 0% Pro5, 100% B10-LARGE cell signal; 360,000 tested, 0.22% active; AID 624168, 2012;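 active = activation of at least 8% versus controls, or a plate z-score of at least 8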;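 also: Pro5 are CHO cells carrying HIG-tagged alpha-DG that lacks glycosylation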
ADAM10 inh: human ADAM10 inhibitors, primary screen, biochemical, QFRET, HTS; recombinant ADAM10, EDANS/DABCYL FRET peptide cleavage, 3 h; Disintegrin and metalloproteinase domain-containing protein 10 (Homo sapiens), O14672; 370,000 tested, 0.62% active; inhibition, % at 7 µM; AID 720582, 2013;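 active = inhibition above a per-campaign cutoff equal to the mean of compounds falling between control-based bounds plus 3 SD, cut at about 20% in these data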;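 also: 0% = DMSO wells while the 100% control is not disclosed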
Numbers without * were called inactive; i = inactive; nt = no result shown. Compounds with a hit are over-represented: about 4% of the library has one in this group of screens.

SMILES	GRIN3A LBD mod	FAS TE block	ADAM17 inh	aDG glyco act	ADAM10 inh
Cc1ccc(F)cc1NC(=O)/C=C/c1ccc(S(=O)(=O)N2CCOCC2)cc1	15*	18	2	0	8
NS(=O)(=O)c1ccc(CCNC(=O)COC(=O)CCSc2ccc(Cl)cc2)cc1	0	-11	1	0	4
CCOC(=O)C1=C(c2ccccc2)NC(=S)NC1c1ccc(C)c([N+](=O)[O-])c1 (configuration not stated)	-7	18	2	1	5
c1ccc(-c2nc3cc4ccccc4cc3[nH]2)nc1	-20	-4	-7	0	-24
Cc1ccc(C(=O)Nc2nnc(-c3ccc(C(C)(C)C)cc3)s2)cc1	10*	-3	-4	0	-2
Cc1ccc2nc(NC(=O)c3ccc(Cl)s3)sc2c1	20*	-2	-2	0	-19
CCn1cc(CN2CCC(C(=O)Nc3cccc(-c4cccc(F)c4)c3)CC2)cn1	-1	-2	0	1	-2
O=C(N/N=C/c1c[nH]c2ccccc12)c1cc(Br)ccc1O	34*	1	-11	0	-39
Cc1cc(Cl)ccc1NC(=O)c1ccc2c(c1)CCN2S(C)(=O)=O	3	-1	-2	0	2
O=C1CC(=O)C(n2cncn2)C(c2ccc(Cl)cc2Cl)C1 (configuration not stated)	-3	-1	nt	0	nt
CC(C)OP(=O)(OC(C)C)C(Nc1ccccc1)c1ccc2c(c1)OCO2 (configuration not stated)	12*	-4	-6	0	7
NS(=O)(=O)c1ccc(NC(=O)c2cc(-c3cc(Cl)ccc3O)n[nH]2)cc1	34*	7	-2	0	-5
COC(=O)c1ccc(Cn2c(C)c(C(=O)NCc3ccc([N+](=O)[O-])cc3)sc2=O)o1	nt	21	-2	0	-11
CCCCOc1ccc(/C=N/NC(=O)c2csc(C)c2C)cc1	28*	29	-1	1	7
CCOC(=O)c1cccc(P(=O)(C(C)(C)C)C(C)(C)C)c1	-5	-11	0	0	-7
O=C(O)CCN1C(=O)/C(=C\c2cccc(Oc3ccccc3)c2)SC1=S	14*	-12	-1	0	-1
Fc1cc(Br)ccc1NC(=S)Nc1ccccc1	-1	-10	-2	0	-5
CC(N=C(NC#N)Nc1ccncc1)C(C)(C)C (configuration not stated)	1	-8	-3	0	0
O=C(NC(=S)Nc1nc(-c2ccccc2)cs1)c1ccco1	16*	5	3	0	2
COc1ccc(C(=O)C2CCCN(C(=O)C3=CCCC3)C2)cc1OC (configuration not stated)	0	-1	-3	0	-5
COc1ccccc1NS(=O)(=O)c1cc(NC(=O)c2cccs2)ccc1N1CCCCC1	1	29	4	0	7
O=C(c1ccc(NS(=O)(=O)c2cccs2)cc1)N1CCCCC1	3	1	-6	0	-2
COc1ccc(/C=N/NC(=S)N[C@H]2CC3CCC2C3)cc1 (some centres not stated)	26*	4	2	0	6
Cc1cccc(Nc2nc(-c3ccc(O)c(O)c3)cs2)n1	39*	2	-1	0	-3
CC(=O)Nc1ccc(C2=NNC(=Nc3cccc(S(=O)(=O)N(C)C)c3)SC2)cc1	12*	-114	nt	0	nt
SMILES	GRIN3A LBD mod	FAS TE block	ADAM17 inh	aDG glyco act	ADAM10 inh
COc1ccccc1NC(=O)c1ccc(NS(=O)(=O)c2cccc3cccnc23)cc1	18*	4	-2	0	1
O=C(Oc1ccc(-c2nnco2)cc1)N1CCOCC1	0	-7	-2	0	5
C#CCOCCOCCOCCNc1nc(N2CCN(C(=O)[C@H]([C@@H](C)CC)n3cc([C@@H](N)CC(C)C)nn3)CC2)nc(N2CCN(C(=O)[C@H](CCCCN)n3cc([C@@H](N)CC(C)C)nn3)CC2)n1	10*	nt	nt	nt	nt
O=C(Cc1ccccc1)NC(NC(=S)Nc1cc(Cl)ccc1Cl)C(Cl)(Cl)Cl (configuration not stated)	16*	-5	0	0	2
CCNCCOC(c1ccccc1)c1ccccc1	0	-7	-3	0	0
CSc1ccc(-c2cccc([N+](=O)[O-])c2)nn1	1	5	-6	0	-5
COc1ccc(CN2C[C@H]3CCCN3c3cc(Br)ccc3S2(=O)=O)cc1	18*	19	nt	0	nt
C#CCOCCOCCOCCNc1nc(N2CCOCC2)nc(N2CCN(C(=O)CCCCCCCCCCNC(=O)[C@@H](CCC(=O)O)n3cc(CCCCCN)nn3)CC2)n1	0	-16	-5	0	-4
CC1(C)CC(=O)C=C(Nc2ccccc2O)C1	2	-8	-14	0	-29
O=C(O)c1ccc(COc2ccccc2Cl)cc1	13*	-7	-5	0	-8
Cn1c(C(=O)N2CCc3ccccc3C2)cc2c(=O)n3ccccc3nc21	0	-1	i	0	i
CN(CC(=O)NC1CC(C)(C)NC(C)(C)C1)S(=O)(=O)c1ccc(Br)cc1	13*	-6	-4	0	-4
Cc1ccc(-c2cc(C(=O)Nc3cccnc3)[nH]n2)c(O)c1C	28*	-8	0	0	7
CCNc1nc(NC(C)(C)C)nc(N(C#N)CC)n1	-1	-3	-1	0	0
S=C(NCCSCc1ccc(Cl)cc1)Nc1ccccc1	12*	21	2	0	4
O=C(N/N=C/c1cccc(O)c1)c1ccc(NC(=O)C2CCCCC2)cc1	10*	1	-4	0	3
O=[N+]([O-])c1ccc(N2CCCC2)nc1	-1	1	-1	0	3
COC(=O)c1cc(NC(=O)COC(=O)CCc2c[nH]c3ccccc23)cc(C(=O)OC)c1	11*	0	-5	0	-1
Cc1ccc(NC(=S)Nc2ccc(C(C)C)cc2)cc1S(=O)(=O)N1CCCCCC1	28*	25	4	2	12
Cc1csc2nc(CNC(=O)c3cccc(C(F)(F)F)c3)cn12	4	-1	-6	0	-5
Cc1ccc([C@@H]2[C@@H]3C(=O)N(C)C(=O)[C@@H]3[C@]3(Cc4ccccc4)C(=O)N(CCO)CC(=O)N23)o1	2	-11	-4	0	-9
Cc1ccc(O)c(-c2cc(C(=O)Nc3ccc(S(=O)(=O)Nc4nccc(C)n4)cc3)[nH]n2)c1	30*	-5	0	0	-1
Cc1c(C(C)C)c(=O)n(-c2ccc(S(=O)(=O)NC3CCCCC3)cc2)n1C	-1	-3	-1	6	-7
COc1ccccc1NS(=O)(=O)c1cc(NC(=O)c2sccc2C)ccc1N1CCOCC1	-4	30	0	0	1

Screening data (PubChem BioAssay)
